The list is not random: actives were taken first. Their share in the collection is about 3.2%.
MEKK2 WT-MEK5 – modulators of MEK5 binding to wildtype MEKK2, primary screen, biochemical, multiplex bead flow cytometry, Alexa488-MEK5 | Mitogen-activated protein kinase kinase kinase 2 (Homo sapiens), Q9Y2U5 | Alexa488-MEK5 binding to MEKK2 WT; actives lie on both sides | binding response (% of control), % at 10 µM | 290,000 tested, 1.1% active; in the data active = binding response below about 67% or above about 130%
CendR NRP1 mod – modulators of CendR peptide binding to NRP-1, primary screen, biochemical, fluorescence polarization, uHTS; AID 602438, 2012; 360,000 tested, 0.85% active; inhibition, % at 25 µM; FAM-RPARPAR peptide binding to NRP-1;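 active = inhibition or corrected inhibition above about 18%, plus a signal ratio from 0.5 to 1.5, limit read from the data, passing the limit was not always enough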
Target sequence (O14786 whole entry, looked up): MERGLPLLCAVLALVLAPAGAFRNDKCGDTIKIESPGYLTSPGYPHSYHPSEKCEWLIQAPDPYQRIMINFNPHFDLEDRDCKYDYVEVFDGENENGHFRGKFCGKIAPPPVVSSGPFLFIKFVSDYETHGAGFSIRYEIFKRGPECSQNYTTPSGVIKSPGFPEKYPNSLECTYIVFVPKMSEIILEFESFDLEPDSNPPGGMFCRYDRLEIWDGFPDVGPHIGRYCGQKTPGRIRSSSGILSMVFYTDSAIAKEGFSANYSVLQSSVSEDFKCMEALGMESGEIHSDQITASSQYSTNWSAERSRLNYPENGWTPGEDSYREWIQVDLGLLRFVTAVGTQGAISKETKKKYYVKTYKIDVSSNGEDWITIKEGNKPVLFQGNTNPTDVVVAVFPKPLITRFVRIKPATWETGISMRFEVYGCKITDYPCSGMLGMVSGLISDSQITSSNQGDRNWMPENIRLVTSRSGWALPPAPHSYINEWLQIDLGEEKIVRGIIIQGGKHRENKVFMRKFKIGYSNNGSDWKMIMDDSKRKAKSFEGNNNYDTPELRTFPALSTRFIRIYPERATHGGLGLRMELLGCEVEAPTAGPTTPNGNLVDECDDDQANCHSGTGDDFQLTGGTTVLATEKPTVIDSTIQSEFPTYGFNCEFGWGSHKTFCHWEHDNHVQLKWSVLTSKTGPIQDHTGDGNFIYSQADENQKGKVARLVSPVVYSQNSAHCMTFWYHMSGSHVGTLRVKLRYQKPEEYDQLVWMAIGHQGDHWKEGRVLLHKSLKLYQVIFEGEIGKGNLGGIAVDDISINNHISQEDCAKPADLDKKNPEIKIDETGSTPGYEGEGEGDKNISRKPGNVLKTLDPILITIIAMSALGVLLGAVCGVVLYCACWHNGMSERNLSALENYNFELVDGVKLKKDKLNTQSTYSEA
SKN-1 block – suppressors of acrylamide-induced Pgst-4::GFP reporter in worms, primary screen, SKN-1 inhibitor project, whole organism, uHTS, GFP/RFP fluorescence ratio, strain VP596 | C. elegans VP596 Pgst-4::GFP/RFP ratio, 24 h | inhibition, % at 21.8 µM | 360,000 tested, 0.49% active | AID 624304, 2012;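 active = interference check ratio from 0.5 to 1.5 plus GFP to RFP signal ratio inhibition reaching or exceeding a fixed threshold, cut at about 30% in these data, passing the limit was not always enough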
MEKK2 mut-MEK5 – MEK5 binding signal on mutant MEKK2 PB1, primary screen, biochemical, multiplex bead flow cytometry, Alexa488-MEK5; Alexa488-MEK5 binding to MEKK2 mutant; percent response, % at 10 µM; 290,000 tested, 0.35% active; in the data active = percent response above about 24%, passing the limit was not always enough
MEKK3 PB1 HTS – modulators of MEKK3-MEK5 PB1 binding, primary screen, biochemical, wildtype MEKK3, multiplex bead flow cytometry, Alexa488-MEK5; binding response (% of control), % at 10 µM; 290,000 tested, 1.4% active; Mitogen-activated protein kinase kinase kinase 3 (Homo sapiens), Q99759; bead-based flow cytometry, Alexa488-MEK5 binding to MEKK3; actives lie on both sides; 0 = blocked by unlabeled MEK5, 100 = vehicle;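 active = binding response more than 3 SD above or below the average of its plate-row segment, actives on both sides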;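 also: Alexa488 bead fluorescence after subtracting the streptavidin-only scavenger bead signal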
MEKK2wt confirm – modulators of MEK5 binding to wildtype MEKK2, confirmation, biochemical, single concentration, multiplex bead flow cytometry; shares compounds with MEKK3 PB1 HTS; Alexa488-MEK5 binding to MEKK2 WT; actives lie on both sides; binding response (% of control), % at 10 µM; 5,900 tested, 2.4% active; AID 1892, 2009; in the data active = binding response below about 16% or above about 210%; inactive = in between
MEKK2mut-MEK5 – mutant MEKK2 PB1-MEK5 binding signal retest – biochemical, single concentration, multiplex bead flow cytometry, confirmation; shares compounds with MEKK3 PB1 HTS; Alexa488-MEK5 binding to MEKK2 mutant; percent response, % at 10 µM; 5,900 tested, 2% active; AID 1893, 2009; in the data active = percent response mostly above about 71%, no sharp cut-off; inactive = mostly below about 38%;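 also: higher means compound restores mutant binding toward wildtype level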
MEKK3-MEK5 inh – MEKK3 wild-type PB1 binding to MEK5, inhibitors, confirmation, biochemical, bead multiplex flow cytometry, single concentration, wildtype; shares compounds with MEKK3 PB1 HTS; Alexa488-MEK5 binding to MEKK3; hits give low values; binding response (% of control), % at 10 µM; 5,900 tested, 1.8% active; AID 1894, 2009;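 active = binding response below 72% of control, or above a set upper limit, though filed actives all read lower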;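 also: 100% = DMSO only wells and 0% = binding blocked by excess unlabeled MEK5; lower values mean stronger disruption of MEK5 binding to MEKK3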
* marks the source's active call; other numbers are inactive results; nt = no result shown; [ ] = another dose, or the depositor's remark.

SMILES	MEKK2 WT-MEK5	CendR NRP1 mod	SKN-1 block	MEKK2 mut-MEK5	MEKK3 PB1 HTS	MEKK2wt confirm	MEKK2mut-MEK5	MEKK3-MEK5 inh
COc1ccc(S(=O)(=O)NC(C(=O)OCC(=O)Nc2ccc(N3CCOCC3)cc2)C(C)C)cc1 (stereo not drawn)	nt	-7	-3	nt	nt	nt	nt	nt
Cc1sc(NC(=O)/C=C/c2ccco2)c(C(=O)OC(C)C)c1C	120	-1	8	12	101	nt	nt	nt
Clc1ccccc1OCCNc1nc(NCC2CC2)nc2ccsc12	nt	-3	1	nt	nt	nt	nt	nt
CCN(CC)CCOC(=O)c1ccc(NC(=O)CCCN2C(=O)S/C(=C/c3ccc(OC)cc3)C2=S)cc1	192*	-3	6	44*	106	111	2	87
O=C(Nc1ccon1)c1cccc(C(F)(F)F)c1	77	-10	21	-3	70*[inhibitor]	96	-4	102
CCCCNC(=S)Nc1ccccc1F	108	18	-6	25*	111	108	0	101
C(=N\NC1=NCCN1)/c1ccncc1	108	6	-4	7	100	nt	nt	nt
c1ccc2c(c1)Nc1cc3ccccc3cc1S2	80	-3	3	-23	86	nt	nt	nt
O=C(Cc1ccc(F)cc1)NCc1cccnc1	92	-2	-7	-3	96	nt	nt	nt
CCOc1ccccc1NC(=O)NCc1cccnc1	49	-13	-2	-16	43*[inhibitor]	96	-5	99
S=c1nc(-c2ccccc2Br)[nH][nH]1	-2.0*[inhibitor]	6	-11	-3	1.0*[inhibitor]	97	-3	94
CN(C)CCCN(C(=O)c1ccc(S(=O)(=O)N2CCc3ccccc32)cc1)c1nc2ccc(F)cc2s1	166*	-3	-10	25*	101	186	50	107
CCC(CC)n1[nH]c(=O)cc1N	124	16	21	11	128*	95	-4	98
OC(c1ccc(F)c(F)c1)c1ncc(-c2cccc(F)c2)[nH]1 (stereo not drawn)	nt	-1	21	nt	nt	nt	nt	nt
Cc1ccc(CNC(=O)Cn2c(=O)c3sccc3n(Cc3ccc([N+](=O)[O-])cc3)c2=O)cc1	107	-6	-10	0	163*	104	1	100
CC(C)(C)C(=O)Nc1ccc(NC(=O)C(C)(C)C)cc1	48	2	4	-31	48*[inhibitor]	87	-12	78
COc1ccc([C@H]2N[C@]3(CCCN(Cc4ccc(Cl)cc4)C3=O)[C@H]3C(=O)N(Cc4ccccc4)C(=O)[C@@H]23)cc1	nt	-6	10	nt	nt	nt	nt	nt
COc1ccc(OC)c(NC(=O)C2(C)CCN2C(=O)C2(c3ccccc3)CCCC2)c1 (stereo not drawn)	nt	0	-6	nt	nt	nt	nt	nt
Cc1[nH]c2ccccc2c1N=Nc1cccc(C(=O)O)c1	95	-8	8	1	68*[inhibitor]	107	4	106
Nc1cc(N)nc(SCC(=O)N2CCCCC2)n1	106	-1	-8	4	109	nt	nt	nt
COc1cccc(NC(=O)c2ccccc2N2C(=O)C3C4C=CC(C4)C3C2=O)c1 (stereo not drawn)	102	-4	-7	1	104	nt	nt	nt
O=C(Nc1nc(-c2ccc(F)cc2)cs1)c1ccc(N2C(=O)CCC2=O)cc1	79	-12	-1	-7	74*[inhibitor]	93	-2	90
COc1ccc(CCNCCC(c2ccccc2)c2ccccc2)cc1OC	nt	4	15	nt	nt	nt	nt	nt
CCCC(=O)N(CCN1CCOCC1)c1nc2c(OC)ccc(OC)c2s1	105	11	-14	10	105	nt	nt	nt
O=C(NCc1n[nH]c(=S)n1-c1ccccc1)c1ccc(S(=O)(=O)N2CCOCC2)cc1	97	-8	-16	-2	94	nt	nt	nt
SMILES	MEKK2 WT-MEK5	CendR NRP1 mod	SKN-1 block	MEKK2 mut-MEK5	MEKK3 PB1 HTS	MEKK2wt confirm	MEKK2mut-MEK5	MEKK3-MEK5 inh
COc1ccc(NC(=O)C(c2cc3c(cc2[N+](=O)[O-])OCO3)N2CCN(C=O)CC2)cc1 (stereo not drawn)	3.0*[inhibitor]	8	3	-12	2.0*[inhibitor]	101	6	104
COc1ccc(NC(=O)COC(=O)CNS(=O)(=O)c2ccc(F)c(F)c2F)cc1OC	105	4	-5	0	135*	103	5	107
C/C(=N\NC(=O)C1CCCC1)c1ccc(Cl)cc1	96	10	3	-1	99	nt	nt	nt
CC(C(=O)NCCS(=O)(=O)c1ccc(Cl)cc1)S(=O)(=O)c1ccccc1 (stereo not drawn)	139	-3	6	8	152*	106	4	102
CCCCCCOc1ccc(NC(=O)CC2C(=O)N(CC)C(=S)N2Cc2ccco2)cc1 (stereo not drawn)	141*	-14	11	3	110	111	3	107
Cc1cc(N2CCCCC2)nc(SCc2ccc(C#N)cc2)n1	115	-6	13	4	122*	85	0	91
O=C(/C=C/c1ccc(N2CCC(c3ccccc3)=N2)cc1)c1ccccc1	nt	nt	nt	281*	78	94	-50	78
COCCn1c(SCc2ccc(F)cc2)nc2ccccc2c1=O	101	10	-6	6	102	nt	nt	nt
Cc1ccc2nc(N(CCCN(C)C)C(=O)c3sc4ccccc4c3Cl)sc2c1	155*	6	14	9	133*	184	54	109
COC(=O)c1cc(N=Nc2c(C)[nH]c3ccccc23)cc(C(=O)OC)c1	95	3	-7	-15	95	nt	nt	nt

Screening data deposited in PubChem by several laboratories.
